Hits are enriched below; roughly 11% of the tested compounds scored in any of these assays.
SW480 rerep: inducers of DNA re-replication in SW480 colon cancer cells | actives 1.8% (n = 340,000) | Potency, µM (highest dose often 46.1 µM), for inactives: at the highest dose re-replication activation, hits mostly activators | SW480 DNA re-replication, Hoechst DNA content imaging, 48 h | AID 624297; further: potency means the concentration at half of the fitted maximal effect; % of control where 0% means no effect; nearly all actives have a fitted effect of over 55% in size
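First, 250 cells per well were seeded. Next, compound or vehicle (23 nL) was pinned in, plates sat 48 hr at 37 C. Finally Hoechst was added for 40 min before fluorescence scanning.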
VP16 counter: Gal4-VP16 reporter inhibition counter-screen; Drosophila S2 Gal4-VP16 UAS-luciferase, luminescence, 20 h; Potency, µM (top dose mostly 53.6 µM), for the others: at the highest dose activity, negative = inhibition, hits mostly inhibitors; actives 3.5% (n = 310,000); AID 2546;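 further: Gal4-VP16 expression switched on by copper sulfate through the metallothionein promoter; potency means the concentration at half of the fitted maximal effect; on the % scale 0 is the no-effect control and ±100 the full control effect; nearly all actives have a fitted effect of over 50% in size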
MCF10A rerep: inducers of DNA re-replication in MCF 10A breast cells | Potency, µM (titrated, usually from 46.1 µM), for inactives: at the highest dose activity, positive = re-replication, usual class: activators | MCF 10A DNA re-replication, Hoechst nuclear intensity, 48 h | actives 2.9% (n = 350,000); further: potency means the concentration at half of the fitted maximal effect; % of control where 0% means no effect; nearly all actives have a fitted effect of over 50% in size
RORg inh: blocks mouse ROR gamma transcriptional activity; P51450; Drosophila S2 Gal4-RORgamma UAS-luciferase reporter, 20 h; Potency, µM (top dose mostly 53.6 µM), for the others: at the top dose activity change, negative = inhibition, usual class: inhibitors; actives 5.4% (n = 310,000); further: potency means the concentration at half of the fitted maximal effect; on the % scale 0 is the no-effect control and ±100 the full control effect; nearly all actives have a fitted effect of over 60% in size
Target sequence (P51450 whole entry, looked up, the tested form may be a part): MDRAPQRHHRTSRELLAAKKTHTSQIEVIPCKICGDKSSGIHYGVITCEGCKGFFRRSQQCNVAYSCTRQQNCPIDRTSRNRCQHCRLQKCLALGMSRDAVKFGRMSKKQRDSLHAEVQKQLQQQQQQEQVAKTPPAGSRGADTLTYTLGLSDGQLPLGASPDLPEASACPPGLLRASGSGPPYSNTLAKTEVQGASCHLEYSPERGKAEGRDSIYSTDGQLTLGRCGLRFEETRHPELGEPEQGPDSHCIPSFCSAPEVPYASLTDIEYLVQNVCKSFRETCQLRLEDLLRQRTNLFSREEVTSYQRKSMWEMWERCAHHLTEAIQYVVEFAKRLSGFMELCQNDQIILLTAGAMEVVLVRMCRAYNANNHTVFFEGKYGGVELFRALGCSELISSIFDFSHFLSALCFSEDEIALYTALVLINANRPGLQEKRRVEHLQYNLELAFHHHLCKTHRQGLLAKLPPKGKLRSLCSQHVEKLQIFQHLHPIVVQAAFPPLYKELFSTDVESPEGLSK
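A Gal4/UAS one-hybrid system in insect cells: metallothionein-promoter Gal4–ROR gamma fusion plus Photinus luciferase reporter. Copper sulfate 700 uM final, 20 hr ambient incubation, luminescent detection after 10 min with reagent.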
IL-1B inflam inh: inflammasome signaling inhibition, IL-1 beta readout; THP-1 LPS/ATP IL-1B secretion, AlphaLISA, 16 h; active compounds read low; activity change, % at 57.5 µM; actives 4.7% (n = 360,000); AID 743279; in the data active means activity change below about -50%; inconclusive means mostly about -30% to -49%; further: on the % scale 0 is the no-effect control and ±100 the full control effect
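Secreted IL-1B measured by AlphaLISA bead assay after 16 h compound exposure of THP-1 cells; compounds (final up to 57.5 uM) added 1 h before LPS (250 ng/mL) and ATP (1.25 mM) stimulation; lower signal means less secretion.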
An asterisk follows results filed as active; ? = inconclusive; · = no result shown; [ ] = dose if it differs, or a comment. Unless noted, the call rests on the fitted dose curve; in most records, active means well fitted curve in the direction sought with a large enough effect; inconclusive means small, poorly fitted or top-dose-only effect, or another doubt; inactive means no such curve, though single readings can be large; an effect the other way counts as inactive or inconclusive.

SMILES	SW480 rerep	VP16 counter	MCF10A rerep	RORg inh	IL-1B inflam inh
O=[N+]([O-])c1ccc(N/N=C/c2cn(Cc3ccc(F)cc3)c3ccccc23)nc1	-1%	6.3µM*	28%	?	46
O=C1Nc2ccc(Br)cc2C1(O)c1ccccc1 (configuration not stated)	10%	4%	-13%	8%	42
CCOC(=O)c1c(C)[nH]c(C(=O)OCC(=O)Nc2cc(C)ccc2OC)c1C	-14%	2%	?	3%	40
O=[N+]([O-])c1cc([N+](=O)[O-])c2oc(-c3ccccc3)c(Br)c2c1O	-7%	0%	?	?	15
O=C1C2=CC[C@H]3C(=O)N(c4cccc(Oc5ccccc5)c4)C(=O)[C@@H]3[C@@H]2[C@H](O)[C@@H]2O[C@H]12	·	?	·	2.2µM*	·
